The structures appear in SMILES notation. The panel holds about 83,000 compounds, 20% with a hit somewhere; the sample as a whole holds those more often.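 Cells were grown in 96-well plates and exposed to the test compound at a single concentration for 48 hours; results are reported as percent growth, with values below 10 considered active.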 Values without a mark were called inactive. Active and inactive are the calls of the source.

The test system of the experiment is MOLT-4 leukemia. The experiment is described as follows: NCI-60 one-dose screen, 48 h (100 = growth as untreated, 0 = no growth, -100 = all killed). To be noted: 10 µM unless noted.
Regarding `O=C1C(Cl)=C(NCCCCCCNC2=C(Cl)C(=O)c3ccccc3C2=O)C(=O)c2ccccc21`, the growth was 82.4%. For `CCCC/C=C/[C@@H]1C[C@H]1CCO` the value was 103%; for `C=C(C)[C@@H]1CC[C@]2(CO)CC[C@]3(C)[C@H](CC[C@@H]4[C@@]5(C)CC[C@H](NCO)C(C)(C)[C@@H]5CC[C@]43C)[C@@H]12`, -26.7% (active).

In the case of `Cc1cccc(/C=C/c2c(C(=O)/C=C/c3ccccc3)c(C)nc3ccccc23)c1`, the growth is 5.83% (active).

As for `Cc1ccc(-c2nc(N3CCCNCC3)c3oc(-c4ccc(C)cc4)nc3n2)cc1`, the growth is -66% (active). Regarding `Cc1sc2nc(NCCc3c[nH]c4ccc(Cl)cc34)[nH]c(=O)c2c1C`, the growth was 38.7%. For `COc1ccc(OC)c(Nc2nnc(-c3ccc(O)c(OC)c3)o2)c1` the value was 60.8%; for `COc1ccccc1NC(=O)N=Nc1c(O)[nH]c2ccccc12`, 93.4%.

With `Nc1nc2ccccc2c2c1S(=O)(=O)c1ccc(Cl)cc1C2=O`, the growth is 3.11% (active). Take `Nc1n[nH]c2cccc(C#Cc3cccc(C(=O)Nc4cc(C(F)(F)F)cc(C(F)(F)F)c4)c3)c12`: the growth is 35.4%. For `CS(=O)(=O)Nc1cc(-c2ccc3ncnc(Nc4ccc5c(cnn5Cc5ccc(F)cc5)c4)c3c2)cnc1Cl` the value was 21.2%; for `Fc1cc2c(cc1Cl)N(c1ncnc3ccc(-c4ccc5n[nH]nc5c4)cc13)CC2`, 90.5%; for `CCN1C(=S)N(c2ccccc2)C2NC(=S)N(/N=C/C=C/c3ccccc3OC)C21` (stereo not given), 9.49% (active). To `O=c1c2cccc3c(N4CCCC4)ccc(c32)c2nc3ccccc3n12` belongs 2.57% (active). To `OB1OCc2cc(/C=C/c3cccc(C(F)(F)F)c3)ccc21` belongs -3.42% (active). Turning to `O=C(/C=C/c1ccccc1)Nc1ncc(Cc2ccccc2Cl)s1`, the growth is 34.2%. For `CN(C)CCNC(=O)c1ccc(-c2nc3ccc4[nH]ncc4c3c3c2C2CCC3C2)cc1` (stereo not given), the growth is -8.33% (active).

Turning to `COC12C=C/C(=C(/C(=O)OCc3ccncc3)C(=O)CCCCCCCCC3(OC)C=C/C(=C(/C(=O)OCc4ccncc4)C(=O)CCCCCCCC1)O3)O2`, the growth was -1.82% (active). To `O=C(/C=C/c1cccc(Cl)c1)c1cccc(OCCCOc2cccc(C(=O)/C=C/c3cccc(Cl)c3)c2)c1` belongs 96.9%; to `CCn1c(SCC(=O)N/N=C(\C)c2ccc(Cl)cc2)nc2c1c(=O)n(C)c(=O)n2C`, 92.2%; to `Cc1ccc(C[P+](c2ccccc2)(c2ccccc2)c2ccccc2)cc1`, -31.4% (active). To `Clc1ccc2c(NC3CCC(N4CCOCC4)CC3)ccnc2c1` (stereo not given) belongs 74.4%; to `Cc1ccc(C2=Nc3c(N)ncnc3NC(c3cccc(Nc4ccnc5cc(C(F)(F)F)ccc45)c3)C2)cc1` (stereo not given), -2.37% (active); to `COc1ccc(-c2noc(C(=O)O)c2-c2cc(OC)c(OC)c(OC)c2)cc1`, 25.7%.

`CCOC(=O)c1nn(-c2ccc(S(N)(=O)=O)cc2)c2nc(C)cc(=O)n12`: the growth was 119%. Take `CCSC(SCC)c1ccc(Cl)cc1`: the growth is 110%. As to `CSc1nc2ccccc2cc1/C=C1/C=C(c2ccccc2)NC1=O`, the growth was 36.3%.

On to `COC1/C=C/OC2(C)Oc3c(C)c(O)c4c(O)c(c(/C=N/Nc5ccc([N+](=O)[O-])cc5[N+](=O)[O-])c(O)c4c3C2=O)NC(=O)C(C)=C/C=C/C(C)C(O)C(C)C(O)C(C)C(OC(C)=O)C1C` (stereo not given), for which the growth was 0.359% (active). Consider `O=C1C(Cl)=C(Nc2ccc(S(=O)(=O)N3CCOCC3)cc2)C(=O)c2ccccc21`, for which the growth was 5.92% (active). Turning to `c1csc(-c2ccc(CNc3c4ccccc4nc4ccccc34)cc2)c1`, the growth was 1.96% (active). In the case of `Nc1ncc(-c2ccc3ncnc(Nc4cccc(Cl)c4)c3c2)cn1`, the growth was 21.7%. For the compound `CCOC(=O)C#Cc1c(C(=O)OCC)nnn1Cc1ccc([N+](=O)[O-])cc1`, the growth was 14.9%. To `O=C(CSc1nc2ccc([N+](=O)[O-])cc2[nH]1)Nc1ccc([N+](=O)[O-])cc1` belongs 5.72% (active); to `CC(C)(Sc1cc(C(C)(C)C)c(OC(=O)CCCC(=O)O)c(C(C)(C)C)c1)Sc1cc(C(C)(C)C)c(OC(=O)CCCC(=O)O)c(C(C)(C)C)c1`, 26.6%; to `O=C(N(c1ccccc1)c1ccccc1)n1cc(I)c2nc(Cl)nc(Cl)c21`, 2.48% (active). To `NC(=O)CSc1oc(-c2ccccc2)nc1S(=O)(=O)c1ccc(Br)cc1` belongs 89.2%; to `COc1ccc(/C=C/C(=O)c2cc3c(N)c(C(=O)Nc4cccc5ccccc45)sc3nc2C)cc1`, 100%; to `Nc1ncnc2c1c(-c1cccc(Cl)c1)nn2CC(=O)N1CCOCC1`, 110%.

On to `CC(=O)O[C@H]1CC2CCC3C(CC[C@@]4(C)C3C[C@H]([N+]3(C)CCCCC3)[C@@H]4OC(C)=O)[C@@]2(C)C[C@@H]1N1CCCCC1` (stereo not given in full), for which the growth is 98.9%. On to `c1ccc(Cn2cc3c(c2)-c2oncc2CC3)cc1`, for which the growth is 53.6%.

For the origin of these results see PubChem BioAssay (NCI).
